The source of these data is PubChem BioAssay (EPA / NIEHS).

Records with an inconclusive call do not appear. Active and inactive are the calls of the source. How the source made its calls: active means hit-call score of the fitted dose curve at least 0.9, where 1 is the maximum; inconclusive means response in the unintended direction; inactive means score below 0.9.

Assay [1] deals with rat Constitutive Nitric Oxide Synthase (CNOS), Nos1 (gene 24598) (UniProt P29476). Nature of the assay: NVS_ENZ_rCNOS: NovaScreen (NVS) Enzymatic Assay for rat Constitutive Nitric Oxide Synthase (CNOS) (AID 2283236). In outline:
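Single 25 uM duplicate screen, then concentration series to 50 uM for chemicals meeting threshold. Rat brain membrane-derived CNOS activity detected radiometrically by filtration and scintillation counting, 1 h after compound addition; DMSO as baseline.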

In assay [2] the target is rat Acetylcholinesterase (AChE), Ache (gene 83817) (UniProt P37136). Nature of the assay: NVS_ENZ_rAChE: NovaScreen (NVS) Enzymatic Assay for rat Acetylcholinesterase (AChE) (AID 2283233). In outline:
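Compounds first screened at 25 uM in duplicate, then those passing threshold tested in concentration series up to 50 uM, against AChE from rat brain membranes. Enzyme activity read by absorbance at 0.33 h; inhibition scored versus DMSO.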

Assay [3] deals with rat Monoamine Oxidase, MAO-A, Central (MAOAC), gene 29253. Nature of the assay: NVS_ENZ_rMAOAC: NovaScreen (NVS) Enzymatic Assay for rat Monoamine Oxidase, MAO-A, Central (MAOAC) (AID 2283243).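 Further: potency refers to inhibition seen as signal drop below DMSO baseline.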 In a few lines:
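Enzyme from rat brain, cell-free radiodetection format. Counts taken at 1.5 h; activity fitted against DMSO baseline, loss of signal marking inhibition. Confirmatory concentration series followed the 25 uM duplicate screen.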

Assay [4] deals with guinea pig Leukotriene B4 Receptor (LTB4), gene 100379538. Nature of the assay: NVS_GPCR_gLTB4: NovaScreen (NVS) G Protein-Coupled Receptor Assay for guinea pig Leukotriene B4 Receptor (LTB4) (AID 2283247). In outline: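 Membranes from guinea pig spleen incubated 2 h with radioligand and compound; bound counts measured by filtration and scintillation. Screened first at 25 uM in duplicate, then actives titrated to a 50 uM top concentration relative to DMSO.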

Assay [5] concerns the target Adenosine receptor A1 (Bos taurus) (UniProt P28190). Nature of the assay: NVS_GPCR_bAdoR_NonSelective: NovaScreen (NVS) G Protein-Coupled Receptor Assay for bovine Adenosine Receptor (AdoR), Non-selective Binding (AID 2283244). In a few lines: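 Cell-free binding with membranes from bovine striatum: radioligand displaced by test chemical, read after 1 h by filtration and scintillation. Single-point 25 uM duplicate primary, 50 uM top concentration in follow-up curves, DMSO baseline.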

Assay [6] has as its system guinea pig Muscarinic, Peripheral (Mperiperal) Receptor, Non-selective Binding, gene 100379235. Nature of the assay: NVS_GPCR_gMPeripheral_NonSelective: NovaScreen (NVS) G Protein-Coupled Receptor Assay for guinea pig Muscarinic, Peripheral (Mperiperal) Receptor, Non-selective Binding (AID 2283250). In a few lines: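 Screened in duplicate at 25 uM, hits retested in concentration series to 50 uM max, using bladder membrane radioligand displacement from guinea pig. Filtration and scintillation counting 1 h post-dose, fitted relative to DMSO.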

The target of assay [7] is rat Monoamine Oxidase, MAO-B, Peripheral (MAOBP), Maob (gene 25750) (UniProt P19643). Nature of the assay: NVS_ENZ_rMAOBP: NovaScreen (NVS) Enzymatic Assay for rat Monoamine Oxidase, MAO-B, Peripheral (MAOBP) (AID 2283242).
Assay [8] can be described thus: NVS_GPCR_bNPY_NonSelective: NovaScreen (NVS) G Protein-Coupled Receptor Assay for bovine Neuropeptide Y (NPY) Receptor, Non-selective Binding (AID 2283245). In outline: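 Displacement of radioligand from bovine hippocampal membrane receptors, read by filtration and scintillation counting after 1 hour. Concentration-response to a top of 50 uM followed a 25 uM duplicate primary screen. Loss of signal versus DMSO.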

Assay [9] concerns rat Monoamine Oxidase, MAO-A, Peripheral (MAOAP), gene 29253. Nature of the assay: NVS_ENZ_rMAOAP: NovaScreen (NVS) Enzymatic Assay for rat Monoamine Oxidase, MAO-A, Peripheral (MAOAP) (AID 2283237). In a few lines: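 Scintillation counting tracked MAO-A activity in a cell-free rat liver mitochondrial membrane prep, read 1.17 hours after compound addition. Single-point duplicate testing at 25 uM preceded concentration-response follow-up; activity was fitted relative to DMSO.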

In assay [10] the target is bovine Dopamine Receptor (DR), Non-selective Binding, DRD1 (gene 281125) (UniProt Q95136). Nature of the assay: NVS_GPCR_bDR_NonSelective: NovaScreen (NVS) G Protein-Coupled Receptor Assay for bovine Dopamine Receptor (DR), Non-selective Binding (AID 2283241). In a few lines: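 Filter-based radioligand binding with bovine striatal membrane, incubated 1 h; DMSO as negative baseline. Initial duplicate single-point test at 25 uM preceded concentration series for actives.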

Assay [11] concerns the target guinea pig Leukotriene D4 Receptor (LTD4), CYSLTR1 (gene 100135514) (UniProt Q2NNR5). Nature of the assay: NVS_GPCR_gLTD4: NovaScreen (NVS) G Protein-Coupled Receptor Assay for guinea pig Leukotriene D4 Receptor (LTD4) (AID 2283248). In a few lines:
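Guinea pig lung membrane preparation; bound radioligand measured by filter scintillation after 1 h, loss of signal versus DMSO marking displacement. Compounds tested at 25 uM in duplicate, hits retested to max 50 uM.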

The target of assay [12] is human Serotonin, 5-Hydroxytryptamine Receptor 5A (5HT5A), HTR5A (gene 3361) (UniProt P47898). Nature of the assay: NVS_GPCR_h5HT5A: NovaScreen (NVS) G Protein-Coupled Receptor Assay for human Serotonin, 5-Hydroxytryptamine Receptor 5A (5HT5A) (AID 2283251). In outline: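 Membranes from HEK293 cells, radioligand binding read by filtration and scintillation after 1 h. Single-concentration duplicate testing at 25 uM, then concentration-response for actives; positive-direction fitting relative to DMSO.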

Assay [13] deals with bovine Histamine 1 Receptor (H1), gene 281231. Nature of the assay: NVS_GPCR_bH1: NovaScreen (NVS) G Protein-Coupled Receptor Assay for bovine Histamine 1 Receptor (H1) (AID 2283246). In a few lines: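 Hits from a 25 uM duplicate primary screen were retested in concentration series (top 50 uM); binding measured as scintillation-counted displacement of radioligand from bovine cerebellar membranes after 1 h, normalised to DMSO.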

Assay [14] has as its target rat Catechol-O-Methyl Transferase (COMT), Comt (gene 24267) (UniProt P22734). Nature of the assay: NVS_ENZ_rCOMT: NovaScreen (NVS) Enzymatic Assay for rat Catechol-O-Methyl Transferase (COMT) (AID 2283235). In outline: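 Rat dorsal striatum extract served as COMT source; product quantified by HPLC/spectrophotometry, read at 0 h after dosing. Primary single-concentration screen at 25 uM, followed by concentration series to a 50 uM maximum.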

The target in assay [15] is human Serotonin, 5-Hydroxytryptamine Receptor 2A (5HT2A), HTR2A (gene 3356) (UniProt P28223). Nature of the assay: NVS_GPCR_h5HT2A: NovaScreen (NVS) G Protein-Coupled Receptor Assay for human Serotonin, 5-Hydroxytryptamine Receptor 2A (5HT2A) (AID 2283249). In outline:
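Radioligand displacement on human cortex tissue extract, counted by filtration and scintillation 1.5 h post-dosing. Initial single-concentration screen at 25 uM in duplicate, concentration series in follow-up; DMSO as baseline.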

The target in assay [16] is rat Monoamine Oxidase, MAO-B, Central (MAOBC), Maob (gene 25750) (UniProt P19643). Nature of the assay: NVS_ENZ_rMAOBC: NovaScreen (NVS) Enzymatic Assay for rat Monoamine Oxidase, MAO-B, Central (MAOBC) (AID 2283238). In a few lines: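 Here MAO-B activity in rat brain preparations is quantified radiometrically, counts taken at 1.17 hours. Concentration-response runs reach 50 uM, with plate controls, and values are fitted as loss of signal from the DMSO baseline.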

As usually defined, the AC50 is the concentration at which the activity in the assay is half-maximal.

Sequence of rat Monoamine Oxidase, MAO-B, Peripheral (MAOBP), Maob (gene 25750) (P19643 whole entry, looked up): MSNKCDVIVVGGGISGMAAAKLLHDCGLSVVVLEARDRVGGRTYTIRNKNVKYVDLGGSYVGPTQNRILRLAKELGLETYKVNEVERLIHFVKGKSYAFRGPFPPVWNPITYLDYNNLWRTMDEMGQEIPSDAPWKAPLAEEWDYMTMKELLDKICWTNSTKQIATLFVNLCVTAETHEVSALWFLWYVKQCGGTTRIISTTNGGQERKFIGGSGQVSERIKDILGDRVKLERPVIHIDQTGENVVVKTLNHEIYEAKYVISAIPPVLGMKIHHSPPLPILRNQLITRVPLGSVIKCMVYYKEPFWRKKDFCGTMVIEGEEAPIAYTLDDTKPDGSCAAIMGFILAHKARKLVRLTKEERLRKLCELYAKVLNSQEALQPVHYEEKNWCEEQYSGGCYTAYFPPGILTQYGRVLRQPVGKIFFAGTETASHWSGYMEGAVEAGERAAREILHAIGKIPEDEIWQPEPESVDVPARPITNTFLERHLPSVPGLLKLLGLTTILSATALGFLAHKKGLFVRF
Sequence of Adenosine receptor A1 (Bos taurus) (P28190 whole entry, looked up): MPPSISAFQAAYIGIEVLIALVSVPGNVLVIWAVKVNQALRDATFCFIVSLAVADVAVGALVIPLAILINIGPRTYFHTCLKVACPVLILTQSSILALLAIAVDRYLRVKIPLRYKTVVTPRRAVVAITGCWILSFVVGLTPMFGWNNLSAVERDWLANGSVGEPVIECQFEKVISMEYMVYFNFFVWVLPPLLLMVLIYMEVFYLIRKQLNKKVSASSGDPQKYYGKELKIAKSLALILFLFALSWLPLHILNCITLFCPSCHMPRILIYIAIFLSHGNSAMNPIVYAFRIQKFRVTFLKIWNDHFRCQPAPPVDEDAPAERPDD
Sequence of bovine Dopamine Receptor (DR), Non-selective Binding, DRD1 (gene 281125) (Q95136 whole entry, looked up): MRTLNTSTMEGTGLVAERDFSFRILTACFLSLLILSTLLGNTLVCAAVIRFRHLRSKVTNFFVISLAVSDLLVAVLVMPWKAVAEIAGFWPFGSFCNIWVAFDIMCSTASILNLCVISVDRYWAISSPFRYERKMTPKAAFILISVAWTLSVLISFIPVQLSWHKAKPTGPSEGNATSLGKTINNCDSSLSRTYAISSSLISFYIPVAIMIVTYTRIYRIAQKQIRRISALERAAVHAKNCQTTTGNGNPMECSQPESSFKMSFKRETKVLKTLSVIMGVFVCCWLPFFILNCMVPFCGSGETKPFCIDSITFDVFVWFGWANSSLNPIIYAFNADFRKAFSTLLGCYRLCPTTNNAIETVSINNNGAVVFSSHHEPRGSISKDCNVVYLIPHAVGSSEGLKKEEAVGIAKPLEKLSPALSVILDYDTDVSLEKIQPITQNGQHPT
Sequence of human Serotonin, 5-Hydroxytryptamine Receptor 2A (5HT2A), HTR2A (gene 3356) (P28223 whole entry, looked up): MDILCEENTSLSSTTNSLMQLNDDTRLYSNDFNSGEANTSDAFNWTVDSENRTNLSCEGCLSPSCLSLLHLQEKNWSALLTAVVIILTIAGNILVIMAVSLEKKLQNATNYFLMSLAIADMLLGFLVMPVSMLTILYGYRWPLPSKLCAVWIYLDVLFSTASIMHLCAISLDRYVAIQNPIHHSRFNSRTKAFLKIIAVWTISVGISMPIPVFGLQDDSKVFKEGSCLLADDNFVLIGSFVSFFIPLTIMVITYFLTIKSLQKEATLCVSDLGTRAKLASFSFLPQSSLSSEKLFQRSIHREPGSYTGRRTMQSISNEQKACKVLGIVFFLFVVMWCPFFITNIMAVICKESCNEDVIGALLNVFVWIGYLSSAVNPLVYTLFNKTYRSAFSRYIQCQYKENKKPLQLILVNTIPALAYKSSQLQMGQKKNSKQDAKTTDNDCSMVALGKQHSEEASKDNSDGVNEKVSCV
Sequence of rat Constitutive Nitric Oxide Synthase (CNOS), Nos1 (gene 24598) (P29476 whole entry, looked up): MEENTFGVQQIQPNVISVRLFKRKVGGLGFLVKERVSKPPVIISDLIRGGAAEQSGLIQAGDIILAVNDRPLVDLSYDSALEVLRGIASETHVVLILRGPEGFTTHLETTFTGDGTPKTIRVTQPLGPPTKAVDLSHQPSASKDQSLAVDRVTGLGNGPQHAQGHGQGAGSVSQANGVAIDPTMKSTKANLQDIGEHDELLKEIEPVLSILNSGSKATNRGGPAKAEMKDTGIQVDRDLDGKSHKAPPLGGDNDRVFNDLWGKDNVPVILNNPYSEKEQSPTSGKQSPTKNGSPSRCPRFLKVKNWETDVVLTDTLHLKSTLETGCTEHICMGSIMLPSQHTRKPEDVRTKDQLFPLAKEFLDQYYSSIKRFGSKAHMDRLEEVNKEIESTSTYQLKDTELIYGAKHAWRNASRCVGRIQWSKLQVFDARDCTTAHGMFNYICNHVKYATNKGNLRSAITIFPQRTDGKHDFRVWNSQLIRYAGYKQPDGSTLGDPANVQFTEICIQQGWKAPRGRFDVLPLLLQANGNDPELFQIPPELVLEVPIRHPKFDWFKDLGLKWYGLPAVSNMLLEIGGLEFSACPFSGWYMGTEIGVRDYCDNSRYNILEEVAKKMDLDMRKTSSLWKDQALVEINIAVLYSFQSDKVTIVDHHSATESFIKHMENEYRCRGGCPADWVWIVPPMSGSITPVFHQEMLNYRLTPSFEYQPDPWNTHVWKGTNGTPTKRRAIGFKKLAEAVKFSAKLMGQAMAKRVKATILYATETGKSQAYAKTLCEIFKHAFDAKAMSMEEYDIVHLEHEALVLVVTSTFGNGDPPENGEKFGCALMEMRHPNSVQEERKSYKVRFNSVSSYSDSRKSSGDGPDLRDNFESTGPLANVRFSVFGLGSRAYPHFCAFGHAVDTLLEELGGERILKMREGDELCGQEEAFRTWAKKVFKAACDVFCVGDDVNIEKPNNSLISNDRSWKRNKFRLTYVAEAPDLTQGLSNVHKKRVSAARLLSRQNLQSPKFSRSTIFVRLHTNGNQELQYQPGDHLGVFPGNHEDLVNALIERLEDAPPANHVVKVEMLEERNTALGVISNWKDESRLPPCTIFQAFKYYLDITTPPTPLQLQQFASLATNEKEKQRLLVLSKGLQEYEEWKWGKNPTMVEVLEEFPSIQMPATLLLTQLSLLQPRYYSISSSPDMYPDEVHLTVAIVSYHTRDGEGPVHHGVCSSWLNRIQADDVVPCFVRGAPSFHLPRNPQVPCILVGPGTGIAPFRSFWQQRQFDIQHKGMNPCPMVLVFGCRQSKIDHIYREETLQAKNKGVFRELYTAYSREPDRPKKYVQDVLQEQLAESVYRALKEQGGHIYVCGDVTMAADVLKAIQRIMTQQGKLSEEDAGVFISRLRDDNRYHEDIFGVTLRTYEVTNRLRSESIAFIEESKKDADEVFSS
Sequence of guinea pig Leukotriene D4 Receptor (LTD4), CYSLTR1 (gene 100135514) (Q2NNR5 whole entry, looked up): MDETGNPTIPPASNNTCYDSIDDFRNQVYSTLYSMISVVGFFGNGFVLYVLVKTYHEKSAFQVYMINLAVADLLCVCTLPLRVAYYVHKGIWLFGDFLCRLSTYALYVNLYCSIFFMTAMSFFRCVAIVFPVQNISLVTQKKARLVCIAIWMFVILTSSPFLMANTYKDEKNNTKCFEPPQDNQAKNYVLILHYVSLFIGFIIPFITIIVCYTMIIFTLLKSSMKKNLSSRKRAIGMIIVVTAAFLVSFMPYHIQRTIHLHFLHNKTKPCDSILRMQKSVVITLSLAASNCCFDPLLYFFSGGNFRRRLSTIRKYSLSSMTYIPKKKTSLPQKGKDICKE
Sequence of rat Catechol-O-Methyl Transferase (COMT), Comt (gene 24267) (P22734 whole entry, looked up): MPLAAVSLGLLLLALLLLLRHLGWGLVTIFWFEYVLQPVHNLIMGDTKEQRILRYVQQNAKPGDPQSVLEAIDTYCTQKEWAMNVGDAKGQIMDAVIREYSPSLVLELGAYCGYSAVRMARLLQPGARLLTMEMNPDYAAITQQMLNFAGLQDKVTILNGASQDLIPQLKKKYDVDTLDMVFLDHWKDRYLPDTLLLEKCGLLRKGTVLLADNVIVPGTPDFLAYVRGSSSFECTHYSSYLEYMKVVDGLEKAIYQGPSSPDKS
Sequence of rat Monoamine Oxidase, MAO-B, Central (MAOBC), Maob (gene 25750) (P19643 whole entry, looked up): as the sequence (P19643 whole entry, looked up) above
Sequence of rat Acetylcholinesterase (AChE), Ache (gene 83817) (P37136 whole entry, looked up): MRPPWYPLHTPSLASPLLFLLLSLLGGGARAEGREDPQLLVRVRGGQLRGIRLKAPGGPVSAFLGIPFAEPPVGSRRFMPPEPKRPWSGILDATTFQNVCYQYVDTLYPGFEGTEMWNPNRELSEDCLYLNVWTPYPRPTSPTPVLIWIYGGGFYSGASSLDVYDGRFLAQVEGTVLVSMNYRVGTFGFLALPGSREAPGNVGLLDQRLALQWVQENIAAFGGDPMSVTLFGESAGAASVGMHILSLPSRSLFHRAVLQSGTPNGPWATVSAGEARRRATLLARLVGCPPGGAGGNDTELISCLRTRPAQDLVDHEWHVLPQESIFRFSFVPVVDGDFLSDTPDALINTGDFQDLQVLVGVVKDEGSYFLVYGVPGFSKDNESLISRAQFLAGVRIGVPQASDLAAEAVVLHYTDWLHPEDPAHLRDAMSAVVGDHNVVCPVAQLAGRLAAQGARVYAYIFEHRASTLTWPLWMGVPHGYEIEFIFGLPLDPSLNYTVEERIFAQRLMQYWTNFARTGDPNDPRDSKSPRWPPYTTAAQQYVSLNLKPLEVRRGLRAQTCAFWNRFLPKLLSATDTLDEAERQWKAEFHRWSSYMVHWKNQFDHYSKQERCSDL

`CCCCOC(=O)c1ccccc1C(=O)OCc1ccccc1`: the call in [1] was inactive.
With `CN(C)C(=O)Nc1ccc(Cl)cc1`, the result in [2] was inactive. In [3], the AC50 is 25 µM (active).
In the case of `Nc1ccc(Cc2ccc(N)cc2)cc1`, the AC50 in [4] was 2.83 µM (active).
For the compound `C=CCc1ccc2c(c1)OCO2`, the outcome in assay [1] was inactive.
Consider `CS(=O)(=O)NC(=O)c1cc(Oc2ccc(C(F)(F)F)cc2Cl)ccc1[N+](=O)[O-]`, for which the compound was classed as inactive in assay [5].
As to `O=C(Oc1ccc(Br)cc1)N1CCN2CCC1CC2`, the AC50 in [6] was 15 µM (active).
In the case of `O=[N+]([O-])c1ccc(Oc2ccc(Cl)cc2Cl)cc1`, the outcome in [6] was inactive.
Turning to `Cn1cc(-c2ccccc2)c(=O)c(-c2cccc(C(F)(F)F)c2)c1`, the result in assay [7] was inactive.
With `O=C(Nc1ccccc1)c1ccccc1I`, the result in [8] was inactive.
On to `[Cl-].[Cl-].[Hg+2]`, for which the AC50 was 3.19 µM (active) in [9]; 11.6 µM (active) in [10]; 9.04 µM (active) in assay [7]; 19.1 µM (active) in assay [5]; 12 µM (active) in assay [8]; 1.4 µM (active) in assay [11]. Moreover, the values for the AC50 in assay [6] and in assay [12] were 9.07 µM (active) and 1.59 µM (active), respectively. The compound was called inactive in assay [3].
Turning to `C[C@]12C=CC3=C4CCC(=O)C=C4CC[C@H]3[C@@H]1CC[C@@H]2O`, in [13], the call was inactive. The concentration at half-maximal activity (AC50) in assay [4] was 2.88 µM (active).
`CCCCCCCCCCCCCN1CC(C)OC(C)C1` (configuration not stated): in assay [14], the AC50 is 20.8 µM (active). In addition, the result in assay [5] was inactive.
As to `CCN(CC)CCO`, the call in assay [9] was inactive.
Regarding `Nc1ccc(Oc2ccc(N)cc2)cc1`, the concentration at half-maximal activity (AC50) in assay [3] was 11.3 µM (active).
With `CC(C)(C)OOC(C)(C)CCC(C)(C)OOC(C)(C)C`, in [9], the result was inactive.
On to `CC(C)(C)C(O)(CCc1ccc(Cl)cc1)Cn1cncn1` (configuration not stated), for which, in assay [15], the compound was called inactive.
With `Nc1ccc([N+](=O)[O-])cc1`, the figures for the concentration at half-maximal activity (AC50) in assay [9] and in [3] were 16.7 µM (active) and 36.3 µM (active), respectively.
For `O=C(N[C@H](c1ccccc1)[C@@H]1CN2CCC1CC2)c1c(Cl)ccc(C(F)(F)F)c1Cl`, the AC50 in [9] is 50.6 µM (active); in assay [10], 29.1 µM (active); in assay [3], 37.5 µM (active); in [15] it was 37.5 µM (active). Also, in assay [6], the compound was classed as inactive.
Consider `Nc1ccc(N=Nc2ccccc2)cc1`, for which the AC50 in assay [9] is 18.3 µM (active); in assay [16] it was 25 µM (active); in [3], 10.6 µM (active); in assay [5], 25 µM (active). Besides, the compound was called inactive in assay [7].
On to `CC(C)COC(=O)c1ccccc1C(=O)OCC(C)C`, for which the compound was called inactive in [7].
For the compound `Nc1ccc(Cl)cc1N`, the call in assay [3] and in [5] was inactive.
